Data: PubChem BioAssay AID504332 (National Center for Advancing Translational Sciences (NCATS), 2011)
Screen size: about 350,000 compounds; about 31,000 (8.9%) were called active. About 15% were inconclusive and are not listed. Only a selection was taken, and actives are over-represented in it overall. Unmarked numbers belong to inactive results. Calls follow the shape of the dose curve; as a rule, active = well fitted inhibition curve with a large enough effect; inconclusive = small, poorly fitted or top-dose-only effect; inactive = no such curve, though single readings can be large or run the other way.

Molecular target: Histone-lysine N-methyltransferase EHMT2 (Homo sapiens) (UniProt Q96KQ7)
Test: qHTS Assay for Inhibitors of Histone Lysine Methyltransferase G9a; also: nearly all actives have a fitted effect of over 75% in size
Conditions: G9a H3K9 monomethylation, AlphaScreen, 2 h; series mostly up to 59 µM; activity, negative = inhibition: at the top concentration
Summary of the method: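 Compounds were preincubated with 20 nM G9a for 15 min, after which biotinylated H3K9 peptide (500 nM) and SAM (20 uM) started a 2 h room-temperature reaction. Monomethylated product was quantified by antibody-based AlphaScreen chemiluminescence.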
% is scaled to controls: 0 for no effect and ±100 for the full control effect; potency is read from the fitted curve at half-maximal effect.

Sequence of Histone-lysine N-methyltransferase EHMT2 (Homo sapiens) (Q96KQ7 913-1193 limits assumed): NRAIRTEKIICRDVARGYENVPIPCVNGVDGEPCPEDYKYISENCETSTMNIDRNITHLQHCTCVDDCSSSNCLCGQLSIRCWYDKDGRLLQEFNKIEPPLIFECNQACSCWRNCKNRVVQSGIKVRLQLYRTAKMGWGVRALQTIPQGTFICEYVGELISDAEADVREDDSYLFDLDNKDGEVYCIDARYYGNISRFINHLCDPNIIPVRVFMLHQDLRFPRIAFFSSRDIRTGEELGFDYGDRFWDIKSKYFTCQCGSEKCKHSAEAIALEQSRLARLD

SMILES	activity, negative = inhibition	Potency
COc1ccc(Cl)cc1NC(=O)CN(C)C(=O)c1cc(-c2cccs2)nn1-c1ccccc1	8.22% [at 0.501 µM]	–
COc1cc(Nc2nc(-c3ccc(OC)c(OC)c3)nc3ccccc23)cc(OC)c1	-2.06%	–
COC(=O)c1cc(C(=O)OC)cc(N2C(=O)CC(N3CCN(c4ccccc4)CC3)C2=O)c1 (centres undefined)	–	15.8 µM (active)
CCCCn1c(SCC(=O)N2CCCC2=O)nc2cc(S(N)(=O)=O)ccc21	76.1% [at 2.33 µM]	–
CCOc1ccc(CCNC(=O)c2c(C)oc3ncn(C)c(=O)c23)cc1	1.36%	–
CC(C)(C)c1ccc(SCCc2ccncc2)cc1	60.8% [at 102 µM]	–
O=C(Cn1ncc2c3ccccc3n(Cc3ccccc3)c2c1=O)NC1CCCCCC1	-31.1%	–
COc1ccc(S(=O)(=O)NCCCCOc2ccc(Cl)cc2)cc1	21.3% [at 2.33 µM]	–
CCOc1ccc(CCNC(=O)COC(=O)C2CCN(c3ccc(C(F)(F)F)cn3)CC2)cc1OCC	4.55% [at 102 µM]	–
O=[N+]([O-])c1cccc(S(=O)(=O)N2CCCCCC2)c1	-27.8%	–
COc1cccc(CNC(=O)C2CCC(CNS(=O)(=O)c3cccs3)CC2)c1 (centres undefined)	-20%	–
COc1ccc(-c2nn(CC(=O)NC3CCCC3)c3c2cnc2ccc(F)cc23)cc1	4.34%	–
NC(=O)c1c(Nc2nc3c(F)cccc3s2)sc2c1CCCC2	–	2.82 µM (active)
Cc1cccc2cc(CN(Cc3cccs3)C(=S)NCc3ccco3)c(=O)[nH]c12	-9.03%	–
Cc1c(C(C)CCCO)oc(=O)c2c1Oc1c(C)c(C(C)C[C@@H](C)O)oc(=O)c1C2 (some centres undefined)	9.9% [at 2.33 µM]	–
Cc1cc([N+](=O)[O-])c(N2CCC[C@@H]2C(=O)O)c([N+](=O)[O-])c1	9.82%	–
Cc1ccc(Nc2c(-c3ccc(N(C)C)cc3)nc3nc[nH]n23)cc1	–	2.51 µM (active)
CCN(c1ccccc1)S(=O)(=O)c1cccc(C(=O)O)c1	–	79.4 µM (active)
O=C(COc1ccc(Cl)cc1)NCc1nnc(SCC(=O)NCC2CCCO2)o1 (centres undefined)	9.29%	–
COc1ccc(S(=O)(=O)Nc2ccc3cn[nH]c3c2)cc1[N+](=O)[O-]	-20.9% [at 12.7 µM]	–
Cc1ccc(NC(=O)C(=O)NCC(c2cccnc2)N2CCOCC2)cc1 (centres undefined)	8.4%	–
CC1CN(C(=O)CN2C(=O)NC(C)(c3ccccc3)C2=O)CC(C)O1 (centres undefined)	5.65% [at 2.33 µM]	–
O=C(COC(=O)CCc1ccc(S(=O)(=O)N2CCOCC2)cc1)Nc1cccc(Cl)c1	3.71% [at 102 µM]	–
Cc1ccc(C)c(OCCC(=O)OCC(=O)c2ccc3c(c2)NC(=O)CO3)c1	6.89% [at 12.7 µM]	–
CCc1ccc(NC(=O)COC(=O)c2cccs2)cc1	-8.8% [at 102 µM]	–

SMILES	activity, negative = inhibition	Potency
COc1ccc(NC(=O)CN2CCCN(Cc3ccccc3)S2(=O)=O)cc1	2.42%	–
Cc1cccc(OCCSc2nc3ccc(NC(=O)COc4ccccc4C)cc3s2)c1	2.36%	–
c1ccc(-c2cc(-c3ccccc3)[nH]n2)cc1	26.9% [at 102 µM]	–
COCCn1c(SC(C)C(=O)NC2CC2)nnc1-c1cccc(C)c1 (centres undefined)	–	28.2 µM (active)
Cc1cccn2c(=O)c(C(=O)NC(C)c3ccccc3)cnc12 (centres undefined)	15.6%	–
CCOC(=O)C1=C(c2ccccc2)NC(=S)NC1c1ccc(Cl)cc1 (centres undefined)	-11.4% [at 12.7 µM]	–
COc1ccc(C(=O)NC(=S)NNC(=O)CCc2ccccc2)cc1	28.9% [at 0.0925 µM]	–
CCN1CCN(CCCCOc2ccccc2F)CC1	–	10 µM (active)
Cc1ccc(NC(=O)CSc2nc(=O)n(CCN(C)C)c3c2CCCC3)c(C)c1	6.7% [at 0.501 µM]	–
O=c1oc2ccc(C#CC3(O)CCCCC3)cc2cc1-n1cc(-c2ccsc2)nn1	-0.586% [at 0.501 µM]	–
Cn1c(=O)c2c(n3c4ccccc4nc13)NC(=O)CC2c1cccc(Cl)c1 (centres undefined)	-19.9%	–
COc1cc(Nc2nc3ccc(Cl)cc3n3cnnc23)cc(OC)c1OC	98.3% [at 102 µM]	–
CCCCOC(=O)Cn1c(=O)n(CC(=O)OCCCC)c2cc(C)ccc21	75.8% [at 102 µM]	–
COc1ccc(CNc2nc(-c3ccc(Cl)cc3)nn2C(=O)c2ccccc2)cc1	9.43%	–
CC(=O)c1c(C)n(S(=O)(=O)c2ccc(Cl)cc2)c2ccc(NS(=O)(=O)c3ccc(Cl)cc3)cc12	-47.6%	–
COC(=O)C1=C(C)N=C2SC(C)C(=O)N2C1/C=C/c1ccccc1 (centres undefined)	-10.8% [at 102 µM]	–
COc1ccc(CCNC(=O)c2cnc3sc(N4CCCCCC4)nn3c2=O)cc1OC	11.6%	–
Cc1cccc(C)c1NC(=O)C1(C)c2cccc[n+]2CC(=O)N1Cc1cccs1 (centres undefined)	–	14.1 µM (active)
COc1ccc2[nH]c3ccc(OC)cc3c2c1	–	50.1 µM (active)
O=C(CSCC(=O)Nc1cccc([N+](=O)[O-])c1)Nc1ccccc1	-22.9%	–
O=C(Nc1ccccc1)N1CCC(C(=O)N2CCN(Cc3ccccc3)CC2)CC1	9.4% [at 12.7 µM]	–
Cc1ccc(NC(=O)CCNC(=O)c2ccc([N+](=O)[O-])cc2)cc1S(=O)(=O)N1CCOCC1	-13.1% [at 12.7 µM]	–
Cc1ccc(C)n1-c1nnc(N2CCC(C(=O)NCc3ccccc3Cl)CC2)s1	3.86%	–
Cc1oc2ncnc(N3CCOCC3)c2c1C(=O)NCCc1ccccc1	-7.19%	–
